Measured values published in PubChem BioAssay.

biological target: Nuclear receptor coactivator 1 (Homo sapiens) (UniProt Q15788); test: NCOA1 GAL4-fusion reporter inhibition – cell-based, luminescence, quadruplicate, confirmation (AID 588820); conditions: HEK293 GAL4-SRC1 luciferase reporter, at 3.6 µM, stronger effect = higher value;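 also: 0% = DMSO wells and 100% = gossypol 36 µM treated wells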
Sequence (Q15788 whole entry, looked up, the tested form may be a part): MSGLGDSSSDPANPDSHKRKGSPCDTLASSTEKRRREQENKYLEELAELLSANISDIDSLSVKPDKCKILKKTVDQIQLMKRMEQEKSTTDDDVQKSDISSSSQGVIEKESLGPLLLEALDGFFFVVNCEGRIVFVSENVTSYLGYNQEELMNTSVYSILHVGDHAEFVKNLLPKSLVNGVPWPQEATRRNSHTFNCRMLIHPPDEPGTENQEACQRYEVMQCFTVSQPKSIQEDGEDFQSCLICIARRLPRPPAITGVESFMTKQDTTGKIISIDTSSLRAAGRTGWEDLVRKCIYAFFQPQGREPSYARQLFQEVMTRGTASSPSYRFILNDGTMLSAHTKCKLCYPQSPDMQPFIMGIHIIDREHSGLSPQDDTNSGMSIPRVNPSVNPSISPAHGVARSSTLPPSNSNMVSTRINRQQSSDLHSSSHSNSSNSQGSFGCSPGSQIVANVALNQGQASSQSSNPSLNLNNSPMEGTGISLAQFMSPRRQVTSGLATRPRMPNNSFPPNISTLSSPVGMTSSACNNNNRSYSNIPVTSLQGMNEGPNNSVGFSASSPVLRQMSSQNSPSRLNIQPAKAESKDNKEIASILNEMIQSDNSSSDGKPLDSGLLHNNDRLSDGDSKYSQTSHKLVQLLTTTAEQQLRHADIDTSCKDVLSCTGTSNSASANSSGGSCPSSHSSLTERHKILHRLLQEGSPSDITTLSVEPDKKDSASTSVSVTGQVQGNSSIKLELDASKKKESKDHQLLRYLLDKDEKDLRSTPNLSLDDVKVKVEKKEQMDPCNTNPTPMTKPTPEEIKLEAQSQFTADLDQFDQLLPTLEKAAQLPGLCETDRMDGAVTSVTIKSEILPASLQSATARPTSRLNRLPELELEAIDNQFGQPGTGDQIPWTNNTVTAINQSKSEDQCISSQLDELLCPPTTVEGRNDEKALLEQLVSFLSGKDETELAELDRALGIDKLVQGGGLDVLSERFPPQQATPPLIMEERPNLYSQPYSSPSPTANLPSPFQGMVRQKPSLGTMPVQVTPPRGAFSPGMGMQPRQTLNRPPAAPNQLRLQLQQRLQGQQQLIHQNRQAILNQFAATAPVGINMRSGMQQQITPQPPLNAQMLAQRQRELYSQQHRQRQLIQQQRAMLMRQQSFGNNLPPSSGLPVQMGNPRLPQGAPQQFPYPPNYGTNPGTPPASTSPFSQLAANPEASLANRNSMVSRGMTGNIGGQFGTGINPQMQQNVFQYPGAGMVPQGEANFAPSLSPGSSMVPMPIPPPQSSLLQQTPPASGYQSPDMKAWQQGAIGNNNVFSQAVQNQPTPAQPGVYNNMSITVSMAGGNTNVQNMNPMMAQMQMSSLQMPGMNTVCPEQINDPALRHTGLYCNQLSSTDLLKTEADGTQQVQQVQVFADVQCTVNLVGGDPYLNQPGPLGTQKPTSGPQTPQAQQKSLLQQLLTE

inhibition, inactive:
Cc1cccc(Oc2ncnc(N)c2[N+](=O)[O-])c1C -14.1%
CCc1nc2c(OCc3c(C)noc3C)cccn2c1N(C=O)Cc1ccccc1 -4.23%
CC[n+]1c(/C=C/Nc2ccccc2)oc2ccccc21 36.7%
CCOC(=O)N1CCC(N(CCN(C)C)C(=S)Nc2ccccc2OCC)CC1 -21.5%
CCOc1cc(C(=S)N2CCCCC2)ccc1OCC(=O)NCc1ccccc1 -15.9%
CCCc1cc(-c2ccc(O)c(OCC)c2)c(C#N)c(N)n1 -3.92%
O=C(NNC(=O)c1ccccc1O)c1ccc(Cl)c(S(=O)(=O)N2CCc3ccccc32)c1 8.03%
COc1cc(/C=N/NC(=O)NC23CC4CC(CC(C4)C2)C3)ccc1OCC(N)=O -24.7%
O=[N+]([O-])c1ccc(C[n+]2cccc3c4ccccc4ccc32)cc1 3.12%
COc1ccc(CCN(C)C(=O)CSc2nnc(C3CC3)n2N)cc1OC 6.18%
CCOc1ccc(CCN2C(=S)N([C@@H](CC(C)C)CN3CCC[C@@H]3CN3C(=S)NC[C@@H]3CC(C)C)C[C@@H]2CC(C)C)cc1 3.98%
Cc1[nH]nc2ncc(C(=O)c3cc(F)ccc3O)cc12 18.4%
CCOc1ccc(NC(=O)CN(C)C(=O)C2CCN(c3ncnc4sc(C)c(C)c34)CC2)cc1OCC 0.38%
COc1ccc(-c2cc(C(=O)NCCCN3CCOCC3)c3ccccc3n2)cc1OC -12.4%
COc1ccc(CN2CCN(C(=O)c3cc(-c4cccnc4)nc4ccc(Cl)cc34)CC2)c(OC)c1OC -29.8%
COc1cc(NC(=O)c2cccc3c(-c4cccnc4)coc23)cc(OC)c1OC -19.1%
Cn1c(N)c(C(=O)CSc2nn(-c3ccccc3)c(=S)s2)c(=O)n(C)c1=O 8.31%
Cc1nc(N=C(N)N)nc2ccccc12 2.65%
C/C(=N\N=C1\NC(=O)C(CC(=O)O)S1)c1ccccn1 (configuration not stated) -1.33%
O=S(=O)(NCC1CN(S(=O)(=O)c2c(F)cccc2F)C1)c1ccc2c(c1)OCCO2 2.79%
CCOC(=O)N1CCN(C2=Nc3cccc4cccc2c34)CC1 -13.8%
CC(C)(C)c1ccc(CC(=O)N2CCC2(C)C(=O)Nc2ccc(F)cc2F)cc1 (configuration not stated) 1.73%
COc1ccc(C(=O)NNC(=O)C(=O)N2CCCCC2)cc1OC -5.24%
CCCCc1ccc(NC(=O)Nc2c(C)n(C)n(-c3ccccc3)c2=O)cc1 -11%
COc1ccc(CNC(=O)C(c2ccc(C)cc2)N(Cc2cccs2)C(=O)c2ccc3c(c2)OCCO3)cc1 (configuration not stated) -13.9%
Cn1c2ccccc2c(=O)c2ccc(C#CC3(O)CCCCC3)cc21 -132%
O=C(Nc1ccncc1)c1cccc(S(=O)(=O)N2CCc3ccccc32)c1 -21.8%
